{"source": "PubChem BioAssay (NCATS)", "note": "Where “and” joins values, the source holds several entries; their conditions need not be identical. Identical values can stand only once. Inconclusive results are not listed. A call without a number means that no potency is given here. Calls of active or inactive are those of the source. The call rests on the fitted dose curve; in most records, active means well fitted curve in the direction sought with a large enough effect; inconclusive means small, poorly fitted or top-dose-only effect, or another doubt; inactive means no such curve, though single readings can be large; an effect the other way counts as inactive or inconclusive. Potency means the concentration at half of the fitted maximal effect."}
{"assay": "qHTS of pediatric cancer cell lines to identify multiple opportunities for drug repurposing: Primary screen for OHS-50 cells (AID 1347103); further: nearly all actives have a fitted effect of over 40% in size", "settings": "OHS-50 osteosarcoma viability, CellTiter-Glo luminescence, 48 h; series mostly up to 57.3 µM", "in_short": "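Cells (500-1,000/well) rested 5 h, then received compounds for 48 h; metabolically active cells were measured by CellTiter-Glo luminescence. Final concentrations spanned up to 46 µM (MIPE, 11-point) or 0.59 nM-46 µM (NPC, 8-point) in primary screens, 11-point in follow-ups.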"}
{"smiles": "CCCCC1C(=O)N(c2ccccc2)N(c2ccccc2)C1=O", "Potency": "inactive"}
{"smiles": "COC1CCC(N(C(=O)C2CCC(C)CC2)c2cc(C3=CCCCC3)sc2C(=O)O)CC1", "note": "(centres undefined)", "Potency": "inactive"}
{"smiles": "NS(=O)(=O)c1cccc2c1C(=O)c1cccc(O)c1C2=O", "Potency": "0.769 µM (active)"}
{"smiles": "Cc1nnc(C(C)C)n1C1C[C@H]2CC[C@@H](C1)N2CC[C@H](NC(=O)C1CCC(F)(F)CC1)c1ccccc1", "note": "(some centres undefined)", "Potency": "inactive"}
{"smiles": "Cc1nc(N)sc1-c1ccnc(Nc2ccc(N3CCOCC3)cc2)n1", "Potency": "3.85 µM (active)"}
{"smiles": "O=C(CCCCCCC(=O)Nc1ccccc1)NO", "Potency": "2.19 µM (active) and 2.73 µM (active)"}
{"smiles": "CC(C)NCC(O)COc1cccc2[nH]ccc12", "note": "(centres undefined)", "Potency": "inactive"}
{"smiles": "O=C1NC(=O)C(c2ccccc2)(c2ccccc2)N1", "Potency": "inactive"}
{"smiles": "CON=C(C(=O)N[C@@H]1C(=O)N2C(C(=O)OCOC(=O)C(C)(C)C)=C(C=Cc3scnc3C)CS[C@H]12)c1csc(N)n1", "Potency": "inactive"}
{"smiles": "c1cc(-c2sc(-c3ccncc3)c(-c3ccncc3)c2-c2ccncc2)ccn1", "Potency": "inactive"}
{"smiles": "CN1C[C@H]2c3ccccc3Oc3ccc(Cl)cc3[C@@H]2C1", "Potency": "21.9 µM (active)"}
{"smiles": "Clc1ccc(C(c2ccc(Cl)cc2)n2cc[n+](CC(OCc3ccc(Cl)cc3Cl)c3ccc(Cl)cc3Cl)c2)cc1", "note": "(centres undefined)", "Potency": "17.2 µM (active)"}
{"smiles": "OC[C@@H](O)[C@H](O)[C@H](O)[C@@H](O)CO", "Potency": "inactive"}
{"smiles": "C=C1C(=O)[C@@]23C(CC[C@@H]1[C@H]2O)[C@@]12CO[C@]3(O)[C@@H](O)[C@@H]1C(C)(C)CC[C@@H]2O", "note": "(some centres undefined)", "Potency": "9.68 µM (active)"}
{"smiles": "CC(C)n1nc(-c2ccc3oc(N)nc3c2)c2c(N)ncnc21", "Potency": "0.0012 µM (active)"}
{"smiles": "CCOC1OC(=O)C[C@H]1NC(=O)[C@@H]1CCCN1C(=O)[C@@H](NC(=O)c1ccc(N)c(Cl)c1)C(C)(C)C", "note": "(some centres undefined)", "Potency": "1.22 µM (active)"}
{"smiles": "CC(C)(C)c1cc(C(=O)O)c(NC(=O)Nc2ccc3[nH]ncc3c2)s1", "Potency": "inactive"}
{"smiles": "CC(C)C(C)C=CC(C)C1CCC2C3=CC=C4CC(O)CCC4(C)C3CCC21C", "note": "(centres undefined)", "Potency": "inactive"}
{"smiles": "Clc1ccc(-c2nc3sccn3c2C=NOCc2ccc(Cl)c(Cl)c2)cc1", "Potency": "inactive"}
{"smiles": "C=C1C(=O)OC(CCCCCCCC)C1C(=O)O", "note": "(centres undefined)", "Potency": "inactive"}
{"smiles": "O=C(NCCN1CCOCC1)c1ccc(Cl)cc1", "Potency": "inactive"}
{"smiles": "Oc1ccc(C2CCN(c3ccnc4ccccc34)CC2)cc1O", "Potency": "17.2 µM (active)"}
{"smiles": "CC1(C)CCC(CN2CCN(c3ccc(C(=O)NS(=O)(=O)c4ccc(NCC5CCOCC5)c([N+](=O)[O-])c4)c(Oc4cnc5[nH]ccc5c4)c3)CC2)=C(c2ccc(Cl)cc2)C1", "Potency": "15.3 µM (active)"}
{"smiles": "NC1CCC(Nc2nc(Nc3ccc(C(=O)N4CCCCC4)cc3)c3ncn(-c4cccc(F)c4)c3n2)CC1", "note": "(centres undefined)", "Potency": "inactive"}
{"smiles": "NC1=N[C@@]2(c3cc(NC(=O)c4ccc(F)cn4)ccc3F)COC[C@@H]2CS1", "Potency": "0.137 µM (active)"}
{"smiles": "CCc1ccc(OCc2ccccc2C(=O)Nc2ccc3nc(C)cc(N)c3c2)cc1", "Potency": "3.43 µM (active)"}
{"smiles": "COc1ccc2c3c1OC1C[C@@H](O)C=C[C@@]31CCN(C)C2", "note": "(some centres undefined)", "Potency": "inactive"}
{"smiles": "O=c1[nH]cnc2c1ncn2[C@H]1CC[C@@H](CO)O1", "Potency": "inactive"}
{"smiles": "CC#CCn1c(N2CCC[C@@H](N)C2)nc2c1c(=O)n(Cc1nc(C)c3ccccc3n1)c(=O)n2C", "Potency": "inactive"}
{"smiles": "CC(C)(C(=O)NCC(F)(F)C(F)(F)F)C(=O)N[C@@H]1C(=O)Nc2ccccc2-c2ccccc21", "Potency": "1.53 µM (active)"}
{"smiles": "CCCCCCCCCCCC1=C(O)C(=O)C=C(O)C1=O", "Potency": "0.0193 µM (active)"}
{"smiles": "CNC(=O)c1ccccc1Sc1ccc2c(C=Cc3ccccn3)n[nH]c2c1", "Potency": "21.7 µM (active)"}
{"smiles": "OC[C@H]1O[C@@H](n2cnc3c2NC=NC[C@@H]3O)C[C@H]1O", "Potency": "inactive"}
{"smiles": "O=C1c2ccccc2-[n+]2ccc3c([nH]c4ccccc43)c21", "Potency": "2.17 µM (active)"}
{"assay": "qHTS of pediatric cancer cell lines to identify multiple opportunities for drug repurposing: Primary screen for RD cells (AID 1347104); further: nearly all actives have a fitted effect of over 55% in size", "settings": "RD rhabdomyosarcoma viability, CellTiter-Glo luminescence, 48 h; series mostly up to 46 µM", "in_short": "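Viability was measured as metabolically active cells after 48 hours of treatment, read by CellTiter-Glo luminescence. Compounds were tested at multiple final concentrations, giving concentration-response curves.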"}
{"smiles": "CCCCC1C(=O)N(c2ccccc2)N(c2ccccc2)C1=O", "Potency": "inactive"}
{"smiles": "CCc1ccc(C=C2SC(=S)NC2=O)cc1", "Potency": "inactive"}
{"smiles": "NS(=O)(=O)c1cccc2c1C(=O)c1cccc(O)c1C2=O", "Potency": "0.526 µM (active)"}
{"smiles": "Cc1nc(N)sc1-c1ccnc(Nc2ccc(N3CCOCC3)cc2)n1", "Potency": "20.9 µM (active)"}
{"smiles": "O=C(CCCCCCC(=O)Nc1ccccc1)NO", "Potency": "5.31 µM (active) and 6.62 µM (active)"}
{"smiles": "CC(C)NCC(O)COc1cccc2[nH]ccc12", "note": "(centres undefined)", "Potency": "inactive"}
{"smiles": "O=C1NC(=O)C(c2ccccc2)(c2ccccc2)N1", "Potency": "inactive"}
{"smiles": "CON=C(C(=O)N[C@@H]1C(=O)N2C(C(=O)OCOC(=O)C(C)(C)C)=C(C=Cc3scnc3C)CS[C@H]12)c1csc(N)n1", "Potency": "inactive"}
{"smiles": "CN1C[C@H]2c3ccccc3Oc3ccc(Cl)cc3[C@@H]2C1", "Potency": "inactive"}
{"smiles": "Clc1ccc(C(c2ccc(Cl)cc2)n2cc[n+](CC(OCc3ccc(Cl)cc3Cl)c3ccc(Cl)cc3Cl)c2)cc1", "note": "(centres undefined)", "Potency": "33.2 µM (active)"}
{"smiles": "OC[C@@H](O)[C@H](O)[C@H](O)[C@@H](O)CO", "Potency": "inactive"}
{"smiles": "C=C1C(=O)[C@@]23C(CC[C@@H]1[C@H]2O)[C@@]12CO[C@]3(O)[C@@H](O)[C@@H]1C(C)(C)CC[C@@H]2O", "note": "(some centres undefined)", "Potency": "9.35 µM (active)"}
{"smiles": "CC(C)n1nc(-c2ccc3oc(N)nc3c2)c2c(N)ncnc21", "Potency": "0.0296 µM (active)"}
{"smiles": "C[C@]12CCC3c4ccc(O)cc4CCC3C1CCC2=O", "note": "(some centres undefined)", "Potency": "inactive"}
{"smiles": "COC(=O)N[C@H](C(=O)N1CCC[C@@H]1c1ncc(-c2ccc(-c3ccc(-c4cnc([C@@H]5CCCN5C(=O)[C@@H](NC(=O)OC)C(C)C)[nH]4)cc3)cc2)[nH]1)C(C)C", "Potency": "33.2 µM (active)"}
{"smiles": "CC(C)C(C)C=CC(C)C1CCC2C3=CC=C4CC(O)CCC4(C)C3CCC21C", "note": "(centres undefined)", "Potency": "inactive"}
{"smiles": "Clc1ccc(-c2nc3sccn3c2C=NOCc2ccc(Cl)c(Cl)c2)cc1", "Potency": "inactive"}
{"smiles": "C=C1C(=O)OC(CCCCCCCC)C1C(=O)O", "note": "(centres undefined)", "Potency": "inactive"}
{"smiles": "O=C(NCCN1CCOCC1)c1ccc(Cl)cc1", "Potency": "inactive"}
{"smiles": "CC1(C)CCC(CN2CCN(c3ccc(C(=O)NS(=O)(=O)c4ccc(NCC5CCOCC5)c([N+](=O)[O-])c4)c(Oc4cnc5[nH]ccc5c4)c3)CC2)=C(c2ccc(Cl)cc2)C1", "Potency": "18.7 µM (active)"}
{"smiles": "NC1CCC(Nc2nc(Nc3ccc(C(=O)N4CCCCC4)cc3)c3ncn(-c4cccc(F)c4)c3n2)CC1", "note": "(centres undefined)", "Potency": "inactive"}
{"smiles": "CCc1ccc(OCc2ccccc2C(=O)Nc2ccc3nc(C)cc(N)c3c2)cc1", "Potency": "5.9 µM (active)"}
{"smiles": "O=c1[nH]cnc2c1ncn2[C@H]1CC[C@@H](CO)O1", "Potency": "inactive"}
{"smiles": "OC[C@H]1O[C@@H](n2cnc3c2NC=NC[C@@H]3O)C[C@H]1O", "Potency": "inactive"}
{"smiles": "O=C1c2ccccc2-[n+]2ccc3c([nH]c4ccccc43)c21", "Potency": "1.87 µM (active)"}
